Most compounds without a hit are left out; they make up all but 2.1% or so of the library.
D2 ag-1: activates the human D2 dopamine receptor | hit rate 0.53% among 340,000 | P14416 | activation, % at 2 µM | HEK293 T-REx D2 cells, calcium flux agonist mode | AID 485358;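 active = activation over 3 SD above normal in the single-dose calcium agonist read, cut at about 30% in these data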; note: 0% is about no effect
Target sequence (P14416 whole entry, looked up): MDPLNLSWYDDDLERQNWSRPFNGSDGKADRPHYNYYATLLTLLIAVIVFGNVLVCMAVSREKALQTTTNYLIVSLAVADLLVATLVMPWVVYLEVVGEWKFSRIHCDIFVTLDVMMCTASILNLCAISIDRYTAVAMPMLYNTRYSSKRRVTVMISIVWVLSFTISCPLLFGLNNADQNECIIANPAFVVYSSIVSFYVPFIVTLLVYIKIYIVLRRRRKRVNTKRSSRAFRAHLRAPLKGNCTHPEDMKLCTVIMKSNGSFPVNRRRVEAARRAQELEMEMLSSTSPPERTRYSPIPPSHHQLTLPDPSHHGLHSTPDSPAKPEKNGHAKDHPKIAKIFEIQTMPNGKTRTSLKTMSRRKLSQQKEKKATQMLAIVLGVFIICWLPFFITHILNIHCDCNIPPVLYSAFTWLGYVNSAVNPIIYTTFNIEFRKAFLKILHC
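HEK293 Trex D2 cells, tetracycline-induced, o/n 30 C 5% CO2; no-wash Ca dye, RT 30–90 min; 10-cycle baseline, 23 nl cpd added, kinetic Ca read 180 s; agonist hits = positive Ca response.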
D2 antag: antagonizes the human D2 dopamine receptor; P14416; HEK293 TREx D2 cells, calcium flux, dopamine EC80; inhibition, % at 10 µM; hit rate 2% among 340,000; AID 485344; in the data active = inhibition above about 30%; inactive = below that, where a call was filed; note: 0% is about no effect
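Calcium mobilization kinetics were recorded at 1 s intervals in tetracycline-induced HEK293 T-REx D2 cells, first for 180 s after compound addition and then 180 s after EC80 dopamine.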
LDHA block: inhibitors of human lactate dehydrogenase A; hit rate 0.15% among 480,000; purified LDHA, NADH/diaphorase-resazurin fluorescence; hits give low values; P00338; AID 1347041; activity change, % (values are at about 110 or 230 µM); in the data active = activity change below about -30%;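 note: plate controls were DMSO wells for no effect and wells without enzyme for full effect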
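Remaining NADH was detected by diaphorase (0.133 mg/mL) converting 37 µM resazurin to fluorescent resorufin, read at 0 and 20 minutes. The preceding 5-minute room-temperature reaction used 2 nM LDHA, 0.2 mM sodium pyruvate and 0.06 mM NADH at pH 7.4.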
D2 PAM-1: D2 dopamine receptor (human) potentiation. HEK293 T-REx D2, calcium flux, EC20 dopamine potentiation. potentiation, % at 10 µM. hit rate 0.34% among 340,000;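 active = potentiation over 3 SD above the plate norm, cut at about 30% in these data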; note: 0% is about no effect
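Tetracycline-induced HEK293 T-REx cells force-coupled to calcium signalling expressed D2; compounds were pin-added after a 10 s baseline, read kinetically 180 s, then an EC20 dopamine challenge followed with a further 180 s calcium read.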
D2 ag-2: activates the human D2 dopamine receptor; P14416; DiscoveRx PathHunter D2 beta-arrestin, luminescence, 90 min; 100% = 57 uM dopamine signal; activation, % (no concentration beside the values); hit rate 0.084% among 360,000; in the data active = activation above about 40%
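Agonist mode: compounds alone added to overnight-plated D2 PathHunter cells for 90 min at 37 C, with 57 uM final dopamine (EC100) defining full response. Beta-arrestin recruitment detected by chemiluminescent reagent, read after 1 h at ambient temperature.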
D2 PAM-2: human D2 receptor positive allosteric modulation | DiscoveRx D2 beta-arrestin cells, luminescence, 90 min; 100% = 57 uM dopamine signal | potentiation, % (concentration not given with the values) | hit rate 0.23% among 360,000 | AID 624464; in the data active = potentiation above about 50%
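PathHunter D2 cells, attached overnight at 37 deg C, received compound in DMSO plus dopamine at EC20 (50 nM final) for 90 min at 37 deg C. Beta-arrestin recruitment was read as luminescence after 1 h with detection reagent at ambient temperature.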
Numbers without * were called inactive; x = no result shown; ! = a repeat was not active.

SMILES	D2 ag-1	D2 antag	LDHA block	D2 PAM-1	D2 ag-2	D2 PAM-2
O=C(Oc1ccccc1F)c1ccc2c(=O)n3c(nc2c1)CCC3	0	32*	-11	-7	-1	6
Clc1ccc(OCCOCCN2CCc3ccccc3C2)c(Cl)c1	0	64*	0	-28	0	-14
CC(=O)Nc1nc2c(C)cc(NS(=O)(=O)c3ccc(F)cc3)cc2s1	x	x	24	x	x	x
COc1ccc(NC(=O)COC(=O)c2cc(OC)c(OC)cc2NC(=O)c2ccco2)cc1OC	0	58*	-4	17	-1	-5
CCOC(=O)C(C(=O)OCC)c1cc(Br)c2noc3c2c1C(=O)c1ccccc1-3	1	1	23	4	10	91*
OC(COc1ccccc1)CN1CCN(CC(O)COc2ccccc2)CC1 (stereo not drawn)	1	30*	-2	0	-4	-4
CCN(CC)S(=O)(=O)c1ccc(C(=O)OCn2nnc3ccccc3c2=O)cc1	1	7	-7	75*	3	1
Cc1ccc(CNCc2ccc(-c3ccccc3F)o2)cc1	x	x	7	x	x	x
CC(Cc1ccco1)NC(=O)c1ccc(Cl)c(S(C)(=O)=O)c1 (stereo not drawn)	x	x	-37*	x	x	x
CC(C)n1nnnc1SCC(=O)N1N=C(c2cccs2)CC1c1cccs1 (stereo not drawn)	0	39*	-3	-16	3	25
COCCNC(=O)CN(C(=O)c1ccc(N2CCCC2)nc1)c1ccc(Cl)cc1	0	4	-3	34*	-4	-2
C=CCn1c(=S)[nH]c2scc(-c3ccc(C)o3)c2c1=O	2	32*	-8	11	-3	-3
COc1ccccc1COC(=O)c1cccc(S(=O)(=O)N2CCCC2)c1	0	42*	3	7	-3	-28
O=C1CC(c2ccc(S(=O)(=O)NCc3ccccc3)cc2)CN1 (stereo not drawn)	0	1	-12	4	-2	-1
CC(=O)OC[C@H]1O[C@H](CCO/N=C(\C)CCN2CCCc3nc(C)c(C)cc32)C=C[C@@H]1OC(C)=O	65*	78*	x	-24	x	x
CCCN1C2CCCC1CC(NC(=O)c1cccc(Cl)c1)C2 (stereo not drawn)	0	-5	-5	-11	-4	-15
O=C(CCN1CCCCC1)c1ccc2c(c1)OCCO2	2	-27	3	6	-4	-20
Cc1cc(OCC(=O)NCCN2CCOCC2)c2c(C)c(C)c(=O)oc2c1	0	-9	-3	33*	-2	-2
O=C(CCNC(=O)N1CCn2c1nc1ccccc12)NC1CC1	x	x	2	x	x	x
CC1(C)NC(=O)N(CCOCCOc2ccccc2-c2ccccc2)C1=O	0	-22	2	7	-2	-6
CCN(CC)Cc1ccccc1CNC(=O)c1cccc(S(=O)(=O)Nc2ccc3c(c2)OCO3)c1	1	74*	5	-36	0	-2
FC(F)(F)c1ccccc1/C=N/N1CCN(Cc2ccccc2)CC1	-1	30*	0	-21	0	-21
CCc1ccc(NC(=O)c2nc3ccccc3nc2N2CCCC2)cc1	x	x	-31*	x	x	x
COc1ccccc1C(=O)Nc1ccc(N2CCN(Cc3ccccc3)CC2)cc1	4	-8	-1	5	0	-19
C/C=C(\C)C(=O)Nc1cccc(C2=NOC3(C2)C[C@H](C(N)=O)N(C(=O)c2cc([N+](=O)[O-])cc([N+](=O)[O-])c2)C3)c1 (stereo partly drawn)	0	14	7	-6	12	71*
SMILES	D2 ag-1	D2 antag	LDHA block	D2 PAM-1	D2 ag-2	D2 PAM-2
Cc1ccccc1OCCOC(=O)c1c(-c2ccccc2)noc1C	1	-15	-10	-12	-5	-1
c1ccc(-c2cc(-c3ccccc3)[o+]c(-c3ccccc3)c2)cc1	x	x	-1	x	x	x
Cc1[nH]n(-c2ccccc2)c(=O)c1/C=N/N(C)c1ccccc1	-1	-15	7	-6	10	74*
Cc1ccccc1NCC(=O)N/N=C/C(Br)=C/c1ccccc1	-1	-6	3	33*	0	-8
CC(C)(C)c1cc(Cl)ccc1OCCOCCN1CCCC1	1	-10	-7	-19	-5	-13
N#Cc1nc(-c2ccco2)oc1N1CCN(CC(=O)N2CCNC2=O)CC1	x	x	0	x	x	x
FC(F)(F)c1ccccc1NC(=S)NC1CCN(Cc2ccccc2)CC1	1	115*	-12	-26	-3	-34
CCOC(=O)C1CCCN(C(=O)CSc2nc(C)cc(C)n2)C1 (stereo not drawn)	0	-16	-6	0	-3	-6
COC(=O)COc1ccc2c(=O)c(Oc3ccc(Br)cc3)c(C)oc2c1	x	x	-2	x	x	x
CCC(C)(NCc1ccccc1)c1nnnn1-c1ccccc1C (stereo not drawn)	x	x	8	x	x	x
Cc1cccc(C(=O)N[C@H](C(=O)NCCc2ccc(Cl)cc2)C(C)C)c1	-1	38*	-10	-12	-2	-2
Cc1ccccc1-c1nc(S(=O)(=O)c2ccc3c(c2)OCCO3)c(N2CCN(C)CC2)o1	x	x	11	x	x	x
Cc1cc(C)c(/C=C(\C#N)C(N)=S)c(C)c1	4	84*	0	-3	-4	-15
Cc1[nH]c2ccc(C(=O)N(Cc3ccc(F)cc3)C3CC3)cc2c1C	x	x	11	x	x	x
Cc1cccc(C)c1NC(=O)Cc1c(C)nc2nc(-c3cccs3)nn2c1C	x	x	13	x	x	x
Cn1c(O)c(/C=C2\C=Nc3ccccc32)sc1=Nc1ccc(C(=O)O)cc1	0	-9	-35*	1	-1	-4
O=C(NCCSc1c[nH]c2ccccc12)C1CC1	-1	36*	4	-19	-1	1
COc1ccc(C(CNC(=O)C(C)(C)Oc2ccc(Cl)cc2)N2CCCC2)cc1 (stereo not drawn)	0	97*	-3	-24	-1	-37
O=C(COC(=O)c1ccc(F)c(S(=O)(=O)N2CCOCC2)c1)c1ccc(Cl)cc1	0	2	-5	2	1	-2
CCC1CCc2nc(N)c(C#N)c(-c3ccccc3Cl)c2C1 (stereo not drawn)	x	x	-7	x	x	x
O=c1cc2oc3cc(O)c(O)cc3c(-c3ccccc3[N+](=O)[O-])c-2cc1O	1	31*	14	24	-4	9
Cn1c(SCC(=O)NCc2ccco2)nnc1-c1cccc(NC(=O)c2ccccc2)c1	x	x	-8	x	x	x
COc1ccc(NC(=O)CNS(=O)(=O)c2ccc(Cl)cc2)cc1	0	-4	3	45*	1	1
COc1ccc2nc(/C(C#N)=C\c3ccc(C)o3)[nH]c2c1	x	x	9	x	x	x

Compound activity deposited in PubChem by National Center for Advancing Translational Sciences (NCATS).
